Data reported in PubChem BioAssay AID1463 (National Center for Advancing Translational Sciences (NCATS), 2008).
Among all 280,000 compounds or so, about 2,600 (0.93%) were called active. Where a call stands in place of a potency, no number is given. Not shown: some 8% with an inconclusive outcome. Calls follow the shape of the dose curve; as a rule, active = well fitted curve in the direction sought with a large enough effect; inconclusive = small, poorly fitted or top-dose-only effect; inactive = flat fitted curve, though single readings scatter. The sample as a whole holds a higher share of actives than the screen did.

Experiment: Counterscreen qHTS for Inhibitors of Tau Fibril Formation, Fluorescence Polarization; also: nearly all actives have a fitted effect of over 55% in size
Details: tau K18 P301L (four-repeat tau fragment) Alexa594 fluorescence, heparin fibrillization; series mostly up to 57.7 µM
In short: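 Human K18 P301L tau (15 uM unlabeled plus 0.24 uM Alexa 594-labeled, final) in 100 mM sodium acetate pH 7 was mixed with compound and 20 uM heparin and incubated 6 hr at 37 C.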
Potency is read from the fitted curve at half-maximal effect; tags tell the direction and shape of the fitted curve or compound fluorescence and quenching.

| SMILES | Potency |
| --- | --- |
| C=C(C)COc1ccc(-c2n[nH]c(C)c2-c2ccccc2OC)c(O)c1 | 17.8 µM [quencher] (active) |
| CCOC(=O)/C(=N\Nc1ccccc1[N+](=O)[O-])c1csc(Nc2ccccc2)n1 | 7.08 µM [quencher] (active) |
| CCN1/C(=C/C(=S)Nc2ccccc2)Sc2ccccc21 | 10 µM [quencher] (active) |
| CCCn1c2ccccc2c2cnn(CC(=O)NCC3CCN(Cc4ccc(C)cc4)CC3)c(=O)c21 | inactive |
| O=C(CSc1nc(C2CC2)nc2ccccc12)Nc1ccc2c(c1)OCCO2 | inactive |
| CCOc1ccc(NC(=O)c2c(NC(=O)Cc3ccccc3)sc3c2CCCCC3)cc1 | inactive |
| Cc1cc2c(cc3c(SCc4nc(-c5ccccc5)oc4C)nnc(C)n32)o1 | inactive |
| COc1ncnc2sc3c(c12)CCCC3 | inactive |
| CCOC(=O)c1c(NC(=O)CSc2cn(CC)c3ccccc23)sc2c1CCC2 | inactive |
| COc1ccc(CCNC(=O)c2ccc(CSCc3ccc(C)cc3)o2)cc1OC | inactive |
| COC(=O)c1ccc(NC(=O)CCc2c(C)nn(-c3ccc(N4CCCC4)nn3)c2C)cc1 | inactive |
| O=C(CCS(=O)(=O)c1ccccc1)N(Cc1cccnc1)c1nc2c(F)cccc2s1 | inactive |
| O=C(Nc1cccc(Cl)c1)Nc1ccccc1NS(=O)(=O)c1cccs1 | 11.2 µM [quencher] (active) |
| CCOc1cccc(NC(=O)CSc2ncc(-c3ccc(Cl)cc3)[nH]2)c1 | 11.2 µM [quencher] (active) |
| CN=c1scc(-c2cc(OC)ccc2OC)n1/N=C/c1c(C)[nH]c2ccccc12 | 12.6 µM [quencher] (active) |
| CCN1CCN(C(=O)c2cc3cc4ccc(OC)cc4nc3s2)CC1 | inactive |
| Cc1nnc(SCC(=O)NCc2ccccc2Cl)c2nn(-c3ccccc3)c(C)c12 | inactive |
| CC1CCN(S(=O)(=O)c2ccc3c(c2)N(CC(=O)NCCc2ccccc2)C(=O)CO3)CC1 | inactive |
| CCOc1ccc(CNC(=O)Cn2cc3c(n2)-c2c(oc(C(=O)N4CCCC4)c2C)CC3)cc1 | inactive |
| Cc1cc(C)c2oc(-c3cccc(NC(=O)c4cccc(F)c4)c3C)nc2c1 | inactive |
| COc1ccc(C(=O)N2CCC(c3nc4ccccc4o3)CC2)cc1 | inactive |
| Cc1cc(NC(=O)Nc2ccccc2)n(-c2ccccc2)n1 | inactive |
| CCCC(=O)Nc1ccc(NC(=O)c2sc3ccccc3c2Cl)cc1 | inactive |
| COc1ccc(-n2nnc(-c3nsc(NC(=O)c4ccc(C)c(C)c4)n3)c2C)cc1Cl | inactive |
| O=C(O)c1cccc(S(=O)(=O)Nc2ccc(O)cc2Sc2nc3ccccc3s2)c1 | inactive |
| COc1ccc(OC)c(CCNC(=O)CCCn2c(=O)c3cccn3c3cccnc32)c1 | inactive |

| SMILES | Potency |
| --- | --- |
| CC(=O)OC1=C(C(C)=O)N(Cc2ccccc2)S(=O)(=O)c2ccccc21 | inactive |
| Cc1ccc(C(=O)NCCSc2c(C)[nH]c3ccccc23)cc1C | 12.6 µM [quencher] (active) |
| Cc1ccccc1CSc1nc2c([nH]c3ccccc32)c(=O)n1C | inactive |
| COc1ccc(NC(=O)C(=O)NCC(=O)Nc2cccc(C(F)(F)F)c2)cc1 | inactive |
| COc1ccc(-c2[nH]ncc2CN(C)Cc2c(C)n[nH]c2C)c(OC)c1 | inactive |
| CN(C)c1cc2c(Nc3ccc4c(cnn4Cc4ccccc4)c3)ncnc2cn1 | 7.08 µM [quencher] (active) |
| Cc1ccc(Nc2c3c(nc4ccccc24)CCC3)cc1 | inactive |
| COc1ccccc1CNC(=O)c1ccc(NC(=O)N2CC(C)Sc3ccccc32)cc1 (stereo unspecified) | inactive |
| CN(C)CCCNC(=O)c1ccc2[nH]c3ccccc3c2c1 | inactive |
| COc1cc(NC(=O)c2cncc(-c3ccc(C#N)cc3)c2)cc(C(=O)Nc2cccc(C(F)(F)F)c2)c1 | inactive |
| Cc1ccc(S(=O)(=O)NCc2nc3nc(C)cc(C)n3n2)cc1 | inactive |
| CCN1CCN(c2ncnc3c2cnn3-c2ccc(C)c(C)c2)CC1 | inactive |
| COc1ccc(/C=N/NC(=O)c2ccncc2)cc1CN1CCCc2ccccc21 | 14.1 µM [quencher] (active) |
| CCc1ccccc1NC(=O)c1sc2nc3c(cc2c1N)CN(Cc1ccccc1)CC3 | inactive |
| COc1cc(OC)cc(C(=O)Nc2ccc3nc(Nc4cccc(C(F)(F)F)c4)cc(C)c3c2)c1 | 3.98 µM [quencher] (active) |
| COc1cccc(N2CCN(C(=O)CCCCCn3c(=O)[nH]c4ccccc4c3=O)CC2)c1 | inactive |
| Cc1nc2cc3c(cc2s1)OCO3 | inactive |
| CCn1c(C)c(C)c2cc(C(=O)NCCc3cc(OC)ccc3OC)ccc21 | inactive |
| CCC(=O)Nc1c(C(=O)N2CCN(c3ccc(F)cc3)CC2)oc2ccccc12 | inactive |
| COc1ccc(CCNC(=O)Cn2c(=O)cc(C(F)(F)F)c3c(C)nn(C)c32)c(OC)c1 | inactive |
| NS(=O)(=O)c1ccc(Nc2nc(-c3ccccc3)cs2)cc1 | 15.8 µM [quencher] (active) |
| Cc1ccc(-c2csc(-c3c[nH]c4ccccc34)n2)cc1 | 7.08 µM [quencher] (active) |
| CC(NC(=O)COC(=O)c1ccc2c(c1)OCO2)c1ccccc1 (stereo unspecified) | inactive |
| COc1ccc(OC)c(NC(=O)C2CCCN(S(=O)(=O)c3ccc4c(c3)CCCC(=O)N4)C2)c1 (stereo unspecified) | inactive |
| O=C(N/N=C/c1ccc([N+](=O)[O-])o1)c1cccc(S(=O)(=O)N2CCOCC2)c1 | inactive |
